# Bioassay records deposited in PubChem BioAssay by The Scripps Research Institute Molecular Screening Center.
# Only some compounds are listed: those with a hit (about 4.1% of all), similar ones and a draw of the others.
# DAX1 inh-1: DAX1 (NR0B1) inhibition, primary screen | HEK293T StAR-luciferase reporter, SF-1/DAX-1 repression relief | inhibition, % at 6.8 µM | 370,000 compounds, 1.1% hits | AID 652010;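 active means inhibition above the mean over all tested compounds plus 3 SD, cut at about 3.6% in these data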;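 further: 0% = DAX-1 cells with DMSO and 100% = cells lacking DAX-1 with DMSO; higher inhibition means more luminescence from relief of DAX-1 repression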
# ssDAF12 agonist: S. stercoralis DAF-12 activation, primary screen; AID 652126; activation, % at 6.8 µM; 370,000 compounds, 1% hits; HEK293 ssDAF-12/GRIP1 lit1-tk-luc reporter, luminescence; % of 3 µM dafachronic acid response;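 active means activation above the mean over all tested compounds plus 3 SD, cut at about 0.9% in these data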;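 further: 0% = DMSO-only wells and 100% = 3 µM delta7-dafachronic acid wells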
# DAX1 inh-2: inhibitors of human orphan nuclear receptor DAX1 (NR0B1); AID 504766; P51843; inhibition, % at 6.75 µM; 340,000 compounds, 0.99% hits; HEK293 Gal4-DAX1 luciferase reporter, luminescence;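 active means inhibition above the mean over all tested compounds plus 3 SD, cut at about 4.2% in these data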;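 further: 0% = DAX1-transfected cells with DMSO and 100% = empty-vector control cells with DMSO; inhibition shows as a rise in luminescence from relieved DAX1 repression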
# Target sequence (P51843 207-470 limits assumed): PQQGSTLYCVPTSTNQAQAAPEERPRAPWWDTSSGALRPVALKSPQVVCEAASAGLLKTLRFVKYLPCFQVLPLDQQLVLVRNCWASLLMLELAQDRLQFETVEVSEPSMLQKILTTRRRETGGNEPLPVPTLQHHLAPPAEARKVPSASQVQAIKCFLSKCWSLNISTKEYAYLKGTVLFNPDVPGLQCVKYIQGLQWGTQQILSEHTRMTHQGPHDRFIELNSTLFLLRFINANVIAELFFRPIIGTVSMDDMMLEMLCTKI
# hgDAF-12 ag: hgDAF-12 agonism, primary luciferase screen; HEK293 GAL4-hgDAF12 UAS-luciferase reporter, agonist luminescence; normalized to butyrate control; activation, % at 6.8 µM; 370,000 compounds, 1.8% hits; AID 687014;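 active means activation above a cutoff set at the mean of all screened compounds plus 3 SD, cut at about 10% in these data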;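 further: 0% = DMSO wells and 100% = sodium butyrate wells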
# hcDAF-12 act: activators of H. contortus DAF-12 nuclear receptor. activation, % at 6.8 µM. 370,000 compounds, 1.4% hits. HEK293 hcDAF-12 lit1-tk-luc reporter, luminescence; 0% DMSO, 100% Δ7-dafachronic acid. AID 652067;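 active means activation above the mean of all tested compounds plus 3 SD, cut at about 5.5% in these data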;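 further: 100% = response to 3 µM Δ7-dafachronic acid high control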
# Numbers without * were called inactive; . = not tested or not shown.
SMILES,DAX1 inh-1,ssDAF12 agonist,DAX1 inh-2,hgDAF-12 ag,hcDAF-12 act
Cc1ccc(CN2CCC(CNC(=O)Nc3ccccc3F)CC2)cc1,-0.6,-0.4,4.4*,-0.8,-0.8
CCCN1CCS(=O)(=O)N(Cc2cn(Cc3ccc(F)cc3)nn2)C(C(=O)OC)C1 (configuration not stated),-0.2,-0.2,.,-0.1,-2.8
O=[N+]([O-])CC(c1ccccc1)c1c[nH]c2ccccc12 (configuration not stated),-0.2,1.1*,.,0.4,2.6
C=CCN1C(=O)[C@@H](CC(=O)NCc2ccc(C)o2)[C@]2(C(=O)OC)CCCCC=C12,0.1,-1.1,.,1.2,-0.1
CSc1ccc(C(c2c(C(=O)O)[nH]c3ccccc23)c2c(C(=O)O)[nH]c3ccccc23)cc1,0.0,-1.1,1.6,-0.4,5.6*
COc1ccc2c(c1)oc(=O)c1cc(OC)ccc12,2.7,-0.3,4.6*,12.7*,0.4
COC(=O)C[C@@H]1C=C[C@@H](NC(=O)NC2CCCC2)[C@@H](CO)O1,0.3,-0.2,.,-1.2,1.0
Cc1ccc(N/C=C/C(=O)c2ccc(C)cc2)cc1,2.9,-0.2,3.0,12.7*,1.9
CC(=O)NC(=S)Nc1ccccc1C(=O)NC1CCCCC1,1.1,3.9*,-0.1,3.3,-0.5
COc1ccc(-c2cn3cc([N+](=O)[O-])ccc3n2)cc1OC,0.0,-1.7,2.9,8.0,-1.1
CC(=O)c1cccc(S(=O)(=O)NCCC(=O)Nc2ccc(S(N)(=O)=O)cc2)c1,-0.3,-0.9,0.9,0.7,-1.1
Nc1ncnc2c1ncn2C1C=C(CO)C(O)C1O (configuration not stated),.,.,7.6*,.,.
CCCC(=O)NC(=S)c1c(C)n(C)n(-c2ccccc2)c1=O,0.6,0.4,-0.2,-1.7,5.8*
O=S(=O)(c1cc2ccccc2s1)n1c(CN2CCOCC2)nc2ccccc21,0.1,-1.2,.,-2.1,1.7
COc1cccc(NC(=O)CN2C(=O)NC3(CCCc4ccccc43)C2=O)c1 (configuration not stated),0.4,-1.0,-0.6,-0.8,-0.1
COc1ccc(CC(=O)NNC(=O)c2cc(Cl)ccc2OC)cc1,1.4,-1.1,0.4,-0.8,-1.3
CC(=NNC(=O)CSc1nnc(-c2ccccc2)n1-c1ccccc1)c1cccc([N+](=O)[O-])c1,-1.7,-1.8,.,-2.6,-3.7
COC(=O)C1CN(Cc2ccc(OC)cc2)CCS(=O)(=O)N1Cc1cn(Cc2ccc(F)cc2)nn1 (configuration not stated),-1.0,-1.6,.,-1.1,-2.5
O=C(Nc1cccc2nsnc12)c1cccs1,0.0,-0.6,2.6,10.0,1.1
Cc1cc[n+](CC(=O)Nc2nc3ccccc3s2)cc1,0.2,1.9*,0.9,3.8,0.7
COc1ccc(NC(=O)c2ccc(C)cc2)c(OC)c1,1.1,-0.3,1.1,11.7*,4.4
O=C(COc1ccc(Br)cc1)Nc1ccccc1N1CCCC1,-0.2,1.4*,2.1,1.8,1.4
COc1ccc(NC(=O)C(c2cc3ccccc3o2)n2c(=O)c(-c3cc4ccccc4[nH]3)nc3ccccc32)cc1 (configuration not stated),0.4,1.3*,.,3.2,5.8*
O=C(CCn1c(=S)oc2ccccc21)NC1CCCCC1,0.0,5.3*,4.2,2.7,0.1
O=C(NNS(=O)(=O)c1ccc(Br)cc1)c1csnn1,0.1,-0.5,5.1*,-0.5,0.0
SMILES,DAX1 inh-1,ssDAF12 agonist,DAX1 inh-2,hgDAF-12 ag,hcDAF-12 act
COc1ccc(Nc2nnc(SCC(=O)NC3CCS(=O)(=O)C3)s2)cc1 (configuration not stated),3.6*,-0.2,0.5,1.9,1.9
O=C(NCCCn1ccnc1)c1cc2cc([N+](=O)[O-])ccc2oc1=O,0.4,-0.4,4.2*,0.8,-0.2
CN(C)c1ccc(/C=C(/NC(=O)c2ccccc2)C(=O)N/N=C/c2ccc([N+](=O)[O-])c(O)c2)cc1,1.2,0.0,-3.3,11.7*,1.8
Cc1ccc(-n2c(SCC(=O)NN=Cc3ccc(-c4ccccc4)cc3)nnc2-c2ccccc2)cc1,-0.8,-0.8,.,-2.1,0.6
Cn1sc(NC(=O)c2ccc(Cl)cc2)nc1=O,1.1,-0.4,-0.3,2.6,3.5
CC(C)Oc1cccc(C(=O)N2CCCC2)c1,0.0,1.1*,-1.3,0.0,1.2
CSCC[C@H](NC(=O)OC(C)(C)C)C(=O)N1CCC(C(=O)N[C@@H](C)C(=O)NC(C)c2ccccc2)CC1 (some centres not stated),-0.4,-1.6,8.3*,2.4,-1.8
C#CCNC(=O)C[C@@H]1C[C@@](CCC(=O)OCC)(C(=O)OCC)C2=CCCCN2C1=O,-0.7,0.1,.,-3.9,0.4
CCOC(=O)c1cn2nc(N3CCCC3)ccc2n1,2.5,0.1,-2.5,10.1,6.0*
O=C1CCCc2c1sc1nc3n(c(=O)c21)CCCCC3,1.4,-0.7,1.6,10.5*,1.3
Cc1ccc(C(=O)Nc2nc(=O)n(C)s2)cc1,0.8,-0.7,5.6*,6.2,5.2
Cc1c2cnccc2c(C)c2c1oc1ccccc12,1.0,-0.9,2.1,11.1*,1.9
C[C@@H]1CCCCO[C@@H](CN(C)C(=O)Nc2ccc(F)cc2)[C@@H](C)CN([C@H](C)CO)C(=O)c2cc(NC(=O)Nc3ccc4c(c3)OCO4)ccc2O1,0.5,-0.5,.,1.8,1.5
CCOC(=O)N1C(=O)C[C@](Sc2ccc(OC)cc2)(C(=O)N2CCN(C(C)=O)CC2)[C@H]1c1ccc(OC)cc1,-2.3,-0.5,.,-0.3,-0.8
CCOc1ccc(NC(=S)NC(=O)C2CCCC2)cc1,1.1,-1.1,0.4,3.9,2.2
COC(=O)[C@]12C[C@H](CC(=O)N3CCN(C(=O)c4ccco4)CC3)C(=O)N(Cc3ccco3)C1=C[C@H](C(C)C)O[C@@H]2C1CC1,-0.9,-1.1,.,-2.7,-1.9
O=C(OC12CCCN(C1)/C(=C/c1ccccc1)C2)c1ccccc1 (configuration not stated),0.0,-1.1,.,0.7,-2.8
CC(=O)Nc1c2c(nn1-c1ccccc1C)CSC2,2.2,-1.0,-0.5,-0.6,-1.2
O=C(Nc1ccc(Nc2ccccc2)cc1)N1CCOCC1,0.0,-1.6,1.2,-1.4,-1.4
O=C(NCc1ccc2c(c1)OCO2)C1CCC(=O)N1C1CCCCC1 (configuration not stated),1.5,-1.4,0.9,2.5,1.7
COc1cccc(CNC(=O)CCNC(=O)c2ccco2)c1,0.2,-1.1,2.2,0.0,0.0
CC(C)(C)n1ncc2c(=O)n(CC(=O)NCCc3ccccc3)cnc21,1.2,-0.5,2.1,2.2,-1.0
Cc1cccn2c(=O)c(C(=O)NC3CCCCC3)c(O)nc12,-0.2,-1.2,0.4,0.1,-1.0
Cc1c(Cl)c([N+](=O)[O-])nn1CC(=O)N1CCN(Cc2ccccc2)CC1,-1.0,-0.8,4.4*,-0.4,-0.9
COc1cc(CN2CCN(C(C)C)C(CCO)C2)ccc1OCc1ccccc1 (configuration not stated),0.3,0.0,0.4,0.1,0.9
COc1ccc(C(=O)c2c3ccccc3[n+]([O-])n2Cc2ccc(C(N)=O)cc2)cc1,-0.2,-1.6,-0.1,-2.5,-1.1
Cc1ccnc2nc(C(=O)Nc3nc4ccccc4s3)nn12,4.3*,1.0*,1.7,12.5*,6.3*
CN(C)CCN1C(=O)c2cccc3cc([N+](=O)[O-])cc(c23)C1=O,-6.9,0.3,6.9*,-5.2,6.5*
CSCCC(NS(=O)(=O)c1ccc2c(c1)oc(=O)n2C)C(=O)NC1CCN(Cc2ccccc2)CC1 (configuration not stated),1.1,-0.1,-0.6,10.2,6.4*
Cn1c(=O)cc(OCCCC(=O)Nc2cc(Br)ccn2)c2ccccc21,.,-2.1,.,-4.9,-1.6
